From PubChem BioAssay AID1259319 (Sanford-Burnham Center for Chemical Genomics, 2017)
Out of some 3,000 compounds screened, about 1,800 (60%) were called active. So high a share suggests a set chosen from earlier hits. Not all results are given here. Unmarked numbers belong to inactive results.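 Rule for the calls: active = activation at or above a set limit, or at least 3 SD above the negative control mean; inactive = the rest.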

Target: Nuclear receptor subfamily 1 group D member 1 (Homo sapiens) (UniProt P20393)
Sequence (P20393 whole entry, looked up): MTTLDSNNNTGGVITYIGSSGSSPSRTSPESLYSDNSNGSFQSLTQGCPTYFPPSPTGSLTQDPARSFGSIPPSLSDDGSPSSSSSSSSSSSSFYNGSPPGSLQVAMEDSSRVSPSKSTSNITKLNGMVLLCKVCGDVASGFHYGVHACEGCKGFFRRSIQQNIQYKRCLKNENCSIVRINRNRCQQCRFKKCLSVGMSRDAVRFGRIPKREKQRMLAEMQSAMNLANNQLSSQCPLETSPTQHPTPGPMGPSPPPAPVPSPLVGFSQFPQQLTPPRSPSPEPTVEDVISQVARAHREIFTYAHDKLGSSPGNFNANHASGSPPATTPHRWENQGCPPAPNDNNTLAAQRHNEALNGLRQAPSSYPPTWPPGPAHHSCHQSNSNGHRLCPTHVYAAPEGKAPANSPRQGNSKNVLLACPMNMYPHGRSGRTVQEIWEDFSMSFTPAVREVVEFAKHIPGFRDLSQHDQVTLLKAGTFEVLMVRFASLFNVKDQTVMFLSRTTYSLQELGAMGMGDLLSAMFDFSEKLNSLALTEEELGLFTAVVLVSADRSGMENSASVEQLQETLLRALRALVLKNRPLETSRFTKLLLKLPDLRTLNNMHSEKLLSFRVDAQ
Experiment: modulators of Rev-erb alpha DNA binding, confirmation, biochemical, FITC-DNA, fluorescence polarization, single point (AID 1259319);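 note: 0% = 35 nM protein with DMSO and 100% = 750 nM protein high control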
Details: 90 min, at 25 µM, active compounds read high

Row | Compound | activation
1 | Cc1cc(C(C)(C)C)n2nc(C)c(-c3ccccc3)c2n1 | 4.3%
2 | Cc1ccc(C(=O)Nc2nnc(-c3cccs3)s2)cc1C | -3.7%
3 | C=CCn1c(=NC(=O)c2ccc(S(=O)(=O)N3CCCC3)cc2)sc2cc(NC(C)=O)ccc21 | 34.3% (active)
4 | CCCCNC(=O)CSc1nc2n[nH]c(C)c2c(=N)n1-c1cccc(Cl)c1C | 26.6% (active)
5 | O=C(CCn1c(SCC(=O)c2ccccc2)nc2ccccc2c1=O)NCc1ccc(F)cc1 | 36.3% (active)
6 | Cc1cc(/C=C(/C#N)C(=O)Nc2ccc(Cl)cc2)c(C)n1-c1cccnc1 | 53.9% (active)
7 | CC(C)C(C)NC(=O)COc1nc2ccccc2nc1N(C)C1CCCCC1 (stereo not given) | 7.89%
8 | O=S(=O)(c1ccc(Br)cc1)c1nc(-c2ccccc2)oc1NCc1cccnc1 | 5.25%
9 | Cc1ccc(S(=O)(=O)c2c[nH]c3ccc(Cl)cc3c2=O)cc1 | 137% (active)
10 | CCOc1cccc(NC(=O)Cn2nc(-c3ccc4c(c3)OCCO4)ccc2=O)c1 | 15.3%
11 | C=CCn1c(=NC(=O)c2cccs2)sc2cc(NC(C)=O)ccc21 | 33.8% (active)
12 | CC1(C)CC2CC(C)(CN2c2ncnc3ccc(Br)cc23)C1 (stereo not given) | 14%
13 | COc1ccc(C2=NN(C(=O)CSc3nc(=O)n4ccc(C)cc4n3)C(c3ccc(C)cc3)C2)cc1 (stereo not given) | 4.15%
14 | COc1ccc(CCNc2nc3ccc(C)cc3n3cnnc23)cc1OC | 2.71%
15 | COc1cccc(-n2c(SCC(=O)c3c[nH]c4ccccc34)nc3ccccc3c2=O)c1 | 30.8% (active)
16 | O=C(Nc1nnc(-c2ccccc2F)s1)c1ccccc1F | 25.2% (active)
17 | CCC(C)C1(C2CCCC2)NC(=O)NC1=O (stereo not given) | -1.67%
18 | CC(C)OCCCNC(=O)CN1C(=O)/C(=C/c2ccccc2F)Oc2ccccc21 | -0.363%
19 | S=c1nccc(-c2cc(Cl)sc2Cl)[nH]1 | 36.6% (active)
20 | COc1cccc(-c2ccc(C#N)c(SCC(=O)NCCc3ccc(Cl)cc3)n2)c1 | 13.2%
21 | Cc1cc(Br)cn2c(Cc3ccccc3C(F)(F)F)c(-c3ccc(Cl)cc3)nc12 | 7.64%
22 | COc1ccc(CNC(=O)c2nnn(CC(=O)Nc3cc(C)cc(C)c3)c2N)cc1 | 21.9% (active)
23 | COc1cc(Cl)c(C)cc1NC(=O)COC(=O)c1cc(SC)ccc1Cl | 23.3% (active)

Row | Compound | activation
24 | c1ccc(CSc2ncnc3c2sc2nc(N4CCOCC4)c4c(c23)CCCC4)cc1 | 93.6% (active)
25 | CCOc1ccc(NC(=O)CSc2ncnc3c2sc2ccccc23)cc1 | 107% (active)
26 | CCOc1ccc2nc(Cl)c(C3CC(c4ccccc4)=NN3C(=O)c3cccs3)cc2c1 (stereo not given) | -0.503%
27 | COC(=O)c1cccc(Cn2ccc3ccc(-c4ccc5ccn(C(=O)c6ccccc6C)c5c4)cc32)c1 | 89.9% (active)
28 | CC(=O)c1cc(C#N)c(SCC(=O)Nc2nccs2)nc1C | 29% (active)
29 | Cc1cc(N/C=C\C(=O)c2ccc(Cl)c(Cl)c2)no1 | 4.17%
30 | O=C(NCc1ccc(Cl)cc1)c1cc2c(nc3sccn32)s1 | 19.2% (active)
31 | CCOc1ccc2cc(C#N)c(SCC(=O)OC)nc2c1 | 90.1% (active)
32 | COCCCNc1nc2c(-c3cccc(C)c3)nnn2c2ccc(Cl)cc12 | 28.8% (active)
33 | C=CCNC(=O)CC12CC3CC(C1)CC(CC(=O)NCC=C)(C3)C2 | -0.299%
34 | Cc1nonc1NC(=O)CSc1nc2ccccc2cc1C#N | 39.8% (active)
35 | c1ccc(-c2cc(-c3nnc4sc(-c5ccccn5)nn34)[nH]n2)cc1 | 26.1% (active)
36 | CC(C)Cn1c(CN(Cc2ccccc2)Cc2ccccc2)nc2c1c(=O)n(C)c(=O)n2C | 48.3% (active)
37 | CCN1C(=O)/C(=C\N2CCN(c3cccc(Cl)c3)CC2)SC1=S | 204% (active)
38 | CCCCCCSc1ccc(-c2nc3ccc(Cl)cn3c2NCc2ccccc2)cc1 | 12.7%
39 | Cc1cc(NC(=O)CSc2nc3cc(Cl)ccc3c(=O)n2Cc2ccco2)no1 | 16.1%
40 | Cc1cc(C)c2nc(SCC(=O)N(C)C3CCS(=O)(=O)C3)cc(C)c2c1 (stereo not given) | 34.9% (active)
41 | CCCCCn1nnnc1C1c2ccccc2C(=O)N1Cc1ccco1 (stereo not given) | -8.88%
42 | C[n+]1ccc(/C=C/c2c[nH]c3ccccc23)cc1 | 136% (active)
43 | COc1ccc(-n2nc(C(=O)NCC(=O)Nc3cccc(C)n3)c3ccccc3c2=O)cc1 | 10.2%
44 | Cc1cccc(Nc2nc3c(S(=O)(=O)c4ccccc4)nnn3c3ccccc23)c1C | 15.8%
45 | CCc1ccc2c(c1)cc(CN(C(=S)Nc1ccccc1Cl)C1CC1)c1nnnn12 | 2.01%
